# GSIS activator – GLuc luminescence reporter in INS-1E cells, primary screen for activators of glucose-dependent secretion of insulin | activation, % at 16.6 µM | AID 743287, 2014 | hit rate 0.61% among 370,000 | INS-1E GLuc reporter insulin secretion, 2-3 h;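 active means lowest replicate activation of at least 40%, so every replicate reaches that level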
# EWS-Fli inh – EWS/Fli-driven NR0B1 reporter inhibitors, primary screen, A673 cells, NR0B1 luciferase, luminescence, MLPCN library; AID 651661, 2012; inhibition, % at 12.6 µM; hit rate 0.67% among 350,000; viability-normalised;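 active means mean inhibition of at least 50% after viability correction, with every replicate also passing that limit; inconclusive means mean reaches 50% but only one of two replicates passes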;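 further: firefly luciferase signal divided by Alamar Blue viability fluorescence both relative to DMSO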
# miR122 inh – miR-122 Renilla sensor signal increase in Huh7, primary screen, miR-122 inhibitor project, cell-based, single point, plate reader; Huh7 miR-122 Renilla luciferase sensor, 48 h; neutral wells = 0, positive control = 100; activation (reporter increase), % at 12.5 µM; hit rate 0.3% among 340,000; AID 602342, 2012;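 active means mean replicate activation score at least 90 and every replicate individually at or above 90; inconclusive means only one of the two criteria met; inactive means neither criterion met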;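 further: higher luciferase means less miR-122 activity so hits act as miR-122 inhibitors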
# C2C12 statin – suppressors of statin myotoxicity in C2C12 myotubes, primary screen, cell-based, single point, plate reader; rescue of ATP level, % at 7.49 µM; C2C12 myotubes + simvastatin, ATP luminescence, 48 h; scaled: DMSO 0, geranylgeraniol control 100; AID 602340, 2012; hit rate 0.78% among 330,000;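 active means mean ATP rescue above about 67%, or every replicate alone reaching that limit, limit read from the data, passing the limit was not always enough; inconclusive means no clear call, values can overlap the other calls; inactive means mean under the limit and some replicate under it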;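 further: myotubes were challenged with 10 µM simvastatin during compound exposure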
# Env fusion inh – inhibitors of HIV-1 Env-driven cell-cell fusion, primary screen, HeLa-JRFL effector, CEM21 target cells, luciferase | inhibition, % at 12.3 µM | hit rate 1.1% among 360,000 | AID 651610, 2012;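 active means mean replicate inhibition score of at least 50 and every replicate individually at or above 50; inconclusive means only one of the two criteria met; inactive means mean below 50 and not all replicates reaching 50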
# PAX8 reporter – inhibitors of PAX8-driven TPO luciferase reporter, primary screen, RMG-I cells, single concentration; SteadyGlo, 24 h; inhibition, % at 12.6 µM; hit rate 1.2% among 360,000; AID 652154, 2013;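 active means mean replicate inhibition at least 60% with every replicate also reaching 60%; inconclusive means only one of the two criteria is met; inactive means mean below 60% and not all replicates reaching 60%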;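 further: luciferase light reporting Pax8 driven TPO promoter activity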
# A number is an active result; - = inactive; ? = inconclusive; . = not tested or not shown; [ ] = remark or other dose. Hits are enriched below; roughly 3.1% of the tested compounds scored in any of these assays.
SMILES,GSIS activator,EWS-Fli inh,miR122 inh,C2C12 statin,Env fusion inh,PAX8 reporter
C[C@@H]1CCCCO[C@@H](CN(C)S(=O)(=O)c2ccc(Cl)cc2)[C@H](C)CN([C@@H](C)CO)C(=O)c2cc(NC(=O)Nc3ccc(C(F)(F)F)cc3)ccc2O1,-,-,-,.,-,-
CCCN1[C@H](C(=O)N[C@@H](C)c2ccccc2)[C@@H](CO)[C@@H]2Cn3c(ccc(-c4cccc(F)c4)c3=O)[C@@H]21,-,-,.,-,64[16.7 µM],.
COc1ccc(NC(=O)N(C)C[C@H]2Oc3cc(-c4cccc(C(=O)N(C)C)c4)ccc3S(=O)(=O)N([C@@H](C)CO)C[C@@H]2C)cc1,-,-,-,-,-,-
CCCC#Cc1cnc2c(c1)C(=O)N([C@@H](C)CO)C[C@@H](C)[C@H](CN(C)C(=O)Nc1ccc(OC)cc1)O2,-,-,-,-,-,.
O=C(O)C[C@@H]1C[C@@H]2c3cc(NS(=O)(=O)c4ccc(F)cc4)ccc3O[C@@H]2[C@H](CO)O1,-,.,.,.,.,-
COc1ccc(CNC(=O)C[C@H]2C=C[C@@H](NS(=O)(=O)c3cccc(OC)c3)[C@@H](CO)O2)cc1,-,-,.,.,-,.
N#Cc1ccc(C(=O)NCC(c2ccco2)N2CCCCC2)cc1 (configuration not stated),-,.,-,124,.,.
COc1cccc(-c2ccc3c(c2)[C@@H]2[C@@H](CCN2C(=O)c2cccc(F)c2)[C@H](CO)N3)c1,-,-,-,-,.,-
CCC(=O)N(C)C[C@H]1Oc2ncc(-c3ccc(C#N)cc3)cc2C(=O)N([C@H](C)CO)C[C@H]1C,-,-,-,-,-,.
COc1ccc([Si](C)(C)[C@@H]2[C@@H](CC(=O)N3Cc4ccccc4C[C@H]3CO)O[C@]3(C(=O)N(Cc4ccc(I)cc4)c4ccccc43)[C@H]2C)cc1,.,-,.,.,-,-
CCCN1CCN(C(=O)c2ccc(Sc3ccc(C)cc3)c(NC(C)=O)c2)CC1,-,-,-,80,.,.
Cn1c(=O)[nH]c(=O)c2c1nc([N+](=O)[O-])n2Cc1ccccc1,-,-,.,.,-,101
CC(C)Cn1c(Cc2ccccc2)n[nH]c1=S,55,-,-,-,.,.
CCCCn1c(N2CCCC2)nc2c1c(=O)[nH]c(=O)n2C,84.3,-,-,-,-,-
COC(=O)[C@@]12C[C@@H](CC(=O)NCc3ccc(OC)c(OC)c3)C(=O)N(CCc3ccc(OC)c(OC)c3)C1=CCC(C)(C)C2,-,-,.,.,67,-
COc1cc(-c2cc(NC=O)c3ncc(-c4ccccc4)n3c2)cc(OC)c1OC,-,-,.,-,-,-
Cc1cc(S(=O)(=O)N(Cc2ccccc2F)C2CC2)ccc1-n1cnnn1,-,-,143,-,-,-
COc1cc(N2C(=O)C=CC2=O)ccc1N1C(=O)C=CC1=O,.,60,-,.,-,115
Cc1noc(C)c1NC(=O)Nc1ccc2c(c1)C(=O)N([C@@H](C)CO)C[C@H](C)[C@@H](CN(C)C(=O)Nc1ccc(C(F)(F)F)cc1)OCCCC[C@@H](C)O2,-,-,-,-,-,-
C[C@H]1CN(C)C(=O)Cc2cc(N)ccc2O[C@@H]1CN(C)S(C)(=O)=O,-,.,.,.,.,.
CCCNC(=O)N(C)C[C@H]1Oc2cc(C#CCN(C)C)ccc2S(=O)(=O)N([C@H](C)CO)C[C@H]1C,-,-,-,-,-,.
CC(C)CC#Cc1ccc([C@H]2[C@H](CO)N3C(=O)CN(S(C)(=O)=O)C[C@@H]23)cc1,-,.,.,.,.,.
COc1ccc(C2NC(=S)NC3=C2CCCC3=C2SCCS2)cc1 (configuration not stated),-,63,-,-,-,102
CCOc1ccc(OCc2cccc(C(=O)N/N=C/c3cccnc3)c2)cc1,-,.,-,.,69,-
C[C@@H]1CN([C@@H](C)CO)C(=O)Cc2cc(NC(=O)Nc3ccc(F)cc3)ccc2O[C@@H]1CN(C)Cc1ccc(Cl)c(Cl)c1,-,-,-,108,-,81
SMILES,GSIS activator,EWS-Fli inh,miR122 inh,C2C12 statin,Env fusion inh,PAX8 reporter
CC(C)c1nc2oc3c(NCc4cccnc4)ncnc3c2c2c1CCC2,.,.,-,-,-,-
C=CCN1C(=O)[C@@]2(O[C@@H](CCO)[C@H]([Si](C)(C)c3ccc(OC)cc3)[C@H]2C)c2ccccc21,.,-,.,.,-,66
O=S(Cc1ccc(Br)cc1)Cc1nnc(SCc2c(F)cccc2Cl)n1-c1ccccc1 (configuration not stated),-,.,.,.,.,-
O=C1C(SCCO)=C(SCCO)C(=O)c2ccccc21,-,64,-,-,-,114
O=[N+]([O-])c1c(Nc2ccc(O)cc2)cc(Cl)c2nonc12,-,61,.,-,-,113
O=C(CSc1nnc(-c2ccccc2)n1Cc1ccccc1)NNC(=O)c1ccccc1O,-,78.6,-,.,-,-
C[C@@H]1CN([C@@H](C)CO)C(=O)c2cc(NS(=O)(=O)c3ccc(F)cc3)ccc2O[C@@H](C)CCCCO[C@@H]1CN(C)S(=O)(=O)c1ccc(Cl)cc1,-,-,-,-,-,-
COc1ccc(CN(Cc2cccn2C)C(=O)c2cc3cc(OC)ccc3[nH]2)cc1,-,-,-,123.9,-,-
CC(C)NC(=O)Nc1ccc2c(c1)C(=O)N([C@@H](C)CO)C[C@@H](C)[C@H](CN(C)Cc1ccc3c(c1)OCO3)OCCCC[C@H](C)O2,-,-,-,.,-,-
CCOC(=O)N1CCN(CC(O)COc2ccccc2C(C)C)CC1 (configuration not stated),.,.,-,-,.,.
O=C(Nc1ccc(S(=O)(=O)N2CCOCC2)cc1)c1ccc([N+](=O)[O-])o1,-,-,-,88,-,-
C/C=C/c1ccc([C@H]2[C@@H](CO)N(c3nc(C)c(C)s3)[C@@H]2CNCC(C)C)cc1,-,-,.,.,.,.
CCCNC(=O)N1CC(=O)N2[C@H](CO)[C@@H](c3ccc(-c4ccc(C)cc4)cc3)[C@H]2C1,-,-,.,.,.,-
C[C@@H]1CN([C@@H](C)CO)C(=O)Cc2cc(NS(=O)(=O)c3ccc(Cl)cc3)ccc2O[C@@H]1CN(C)C(=O)Nc1cccc2ccccc12,-,-,-,-,-,.
OCCN(CCCn1c(C(F)(F)F)nc2ccccc21)c1nc(CN2CCCCC2)cs1,-,-,-,-,-,-

# Screens deposited in PubChem BioAssay by Broad Institute.
